Screening results as filed in PubChem.
GRK2 inh: human GRK2 inhibition via aptamer displacement | inhibition of aptamer binding, % at 10 µM | hit rate 0.59% among 330,000 | P25098 | bead flow cytometry, FAM-aptamer displacement from GRK2 | AID 488847;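 active = inhibition of aptamer binding above 40%, roughly 3 SD of noise, on plates passing a quality check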;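 note: median bead fluorescence of bound FAM aptamer so fluorescent compounds give negative values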
Target sequence (P25098 whole entry, looked up): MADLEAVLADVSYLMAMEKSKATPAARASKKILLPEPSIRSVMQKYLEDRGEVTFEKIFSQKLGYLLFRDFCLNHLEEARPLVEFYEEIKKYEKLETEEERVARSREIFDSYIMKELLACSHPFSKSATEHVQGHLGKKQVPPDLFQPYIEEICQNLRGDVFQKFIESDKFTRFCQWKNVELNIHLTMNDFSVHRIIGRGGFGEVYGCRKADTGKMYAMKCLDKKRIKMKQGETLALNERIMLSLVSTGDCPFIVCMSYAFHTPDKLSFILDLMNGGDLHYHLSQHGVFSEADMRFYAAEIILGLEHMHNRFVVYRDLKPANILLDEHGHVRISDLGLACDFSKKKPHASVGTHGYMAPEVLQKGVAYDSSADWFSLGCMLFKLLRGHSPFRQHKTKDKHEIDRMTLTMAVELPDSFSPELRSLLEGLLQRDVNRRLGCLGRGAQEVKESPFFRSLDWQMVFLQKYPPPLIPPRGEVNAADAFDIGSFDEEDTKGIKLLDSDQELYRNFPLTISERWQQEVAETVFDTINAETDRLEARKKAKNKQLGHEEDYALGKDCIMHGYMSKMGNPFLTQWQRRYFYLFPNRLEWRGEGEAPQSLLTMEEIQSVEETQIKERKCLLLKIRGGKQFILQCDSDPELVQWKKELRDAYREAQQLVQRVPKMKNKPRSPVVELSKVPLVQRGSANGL
MEKK2mut PB1 HTS: signal of MEK5 binding to mutant human MEKK2 PB1 domain; bead flow cytometry, Alexa488-MEK5 binding to MEKK2 mutant; hit rate 0.35% among 290,000; AID 1530; percent response, % at 10 µM; in the data active = percent response above about 24%, passing the limit was not always enough
MEKK3 PB1 HTS: modulators (inhibitors or enhancers) of MEK5 binding to human MEKK3 PB1 domain. binding response (% of control), % at 10 µM. bead-based flow cytometry, Alexa488-MEK5 binding to MEKK3; actives lie on both sides; 0 = blocked by unlabeled MEK5, 100 = vehicle. hit rate 1.4% among 290,000. Q99759. AID 1529;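 active = binding response more than 3 SD above or below the average of its plate-row segment, actives on both sides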;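 note: Alexa488 bead fluorescence after subtracting the streptavidin-only scavenger bead signal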
MEKK2 WT-MEK5: raises or lowers MEK5 binding to wildtype human MEKK2 PB1 domain; Q9Y2U5; bead flow cytometry, Alexa488-MEK5 binding to MEKK2 WT; actives lie on both sides; binding response (% of control), % at 10 µM; hit rate 1.1% among 290,000; AID 1531; in the data active = binding response below about 67% or above about 130%
MEKK2wt confirm: raises or lowers MEK5 binding to wildtype human MEKK2, retest | shares compounds with MEKK3 PB1 HTS | bead flow cytometry, Alexa488-MEK5 binding to MEKK2 WT; actives lie on both sides | binding response (% of control), % at 10 µM | hit rate 2.4% among 5,900; in the data active = binding response below about 16% or above about 210%; inactive = in between
MEKK2mut-MEK5: signal of MEK5 binding to mutant human MEKK2, retest; bead flow cytometry, Alexa488-MEK5 binding to MEKK2 mutant; percent response, % at 10 µM; shares compounds with MEKK3 PB1 HTS; hit rate 2% among 5,900; AID 1893; in the data active = percent response mostly above about 71%, no sharp cut-off; inactive = mostly below about 38%;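 note: higher means compound restores mutant binding toward wildtype level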
MEKK3-MEK5 inh: confirmation of inhibitors of MEK5 binding to human MEKK3. shares compounds with MEKK3 PB1 HTS. hit rate 1.8% among 5,900. binding response (% of control), % at 10 µM. bead flow cytometry, Alexa488-MEK5 binding to MEKK3; hits give low values;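 active = binding response below 72% of control, or above a set upper limit, though filed actives all read lower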;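 note: 100% = DMSO only wells and 0% = binding blocked by excess unlabeled MEK5; lower values mean stronger disruption of MEK5 binding to MEKK3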
Active calls of the source: *; [ ] = remark or other dose. Shown are actives, neighbours in structure and some others; about 2.5% of the full set was active somewhere.

Results for CCCC1CCC(C(=O)n2nc(N)c3cc4ccc(OC)cc4nc32)CC1 (stereo not drawn) ?
GRK2 inh: 0; MEKK2mut PB1 HTS: -4; MEKK3 PB1 HTS: 101; MEKK2 WT-MEK5: 95

What do the screens show for `Cc1cccc(-n2ncc3c(NCc4cccnc4)ncnc32)c1`?
GRK2 inh: 1; MEKK2mut PB1 HTS: -7; MEKK3 PB1 HTS: 95; MEKK2 WT-MEK5: 94

What do the screens show for `Cc1ccc2nc(-c3ccc(NC(=O)CSc4ccccc4)cc3)[nH]c2c1`?
GRK2 inh: 0; MEKK2mut PB1 HTS: -6; MEKK3 PB1 HTS: 89; MEKK2 WT-MEK5: 86

How did CC(=O)c1ccc(OCC(O)CN2CCOCC2)cc1 (stereo not drawn) do in these assays?
GRK2 inh: 4; MEKK2mut PB1 HTS: 7; MEKK3 PB1 HTS: 108; MEKK2 WT-MEK5: 109

What do the screens show for `COc1ccc(C(=O)N(Cc2ccccc2)c2cccc(C)c2)c(OC)c1OC`?
GRK2 inh: 5; MEKK2mut PB1 HTS: 4; MEKK3 PB1 HTS: 103; MEKK2 WT-MEK5: 103

What do the screens show for `CCCCOc1ccc(CSCCN)cc1Cl`?
GRK2 inh: 0; MEKK2mut PB1 HTS: 41; MEKK3 PB1 HTS: 128*; MEKK2 WT-MEK5: 169*; MEKK2wt confirm: 108; MEKK2mut-MEK5: 3; MEKK3-MEK5 inh: 97

Results for COCCNC(=O)Cn1c(=O)n(Cc2ccc(C(=O)NCCc3ccc(OC)c(OC)c3)cc2)c(=O)c2ccccc21 ?
GRK2 inh: 2; MEKK2mut PB1 HTS: -18; MEKK3 PB1 HTS: 37*[inhibitor]; MEKK2 WT-MEK5: 45*[inhibitor]; MEKK2wt confirm: 102; MEKK2mut-MEK5: 4; MEKK3-MEK5 inh: 103

What do the screens show for `CSc1ccc(/C=N/NC(=O)CN2CCN(Cc3ccc(Cl)cc3)CC2)cc1`?
GRK2 inh: 0; MEKK2mut PB1 HTS: 2; MEKK3 PB1 HTS: 137*; MEKK2 WT-MEK5: 111; MEKK2wt confirm: 111; MEKK2mut-MEK5: 9; MEKK3-MEK5 inh: 103

What do the screens show for `CC1(c2nnc(-c3ccncc3)o2)CC(c2ccccc2)=NO1` (stereo not drawn)?
GRK2 inh: 3; MEKK2mut PB1 HTS: 5; MEKK3 PB1 HTS: 100; MEKK2 WT-MEK5: 104

How did CCN(CC)CCN1C(=O)c2oc3ccccc3c(=O)c2C1c1ccc(C)cc1 (stereo not drawn) do in these assays?
GRK2 inh: 0; MEKK2mut PB1 HTS: 4; MEKK3 PB1 HTS: 99; MEKK2 WT-MEK5: 103

Results for Cc1cc(Cl)ccc1NC(=S)NCC(C)C ?
GRK2 inh: 2; MEKK2mut PB1 HTS: 0; MEKK3 PB1 HTS: 138*; MEKK2 WT-MEK5: 111; MEKK2wt confirm: 103; MEKK2mut-MEK5: 8; MEKK3-MEK5 inh: 103

Results for CC(C)=C(NC(=O)c1ccccc1)C(=O)N/N=C/c1ccc(O)cc1 ?
GRK2 inh: 0; MEKK2mut PB1 HTS: 0; MEKK3 PB1 HTS: 100; MEKK2 WT-MEK5: 19*[inhibitor]; MEKK2wt confirm: 101; MEKK2mut-MEK5: 2; MEKK3-MEK5 inh: 100

What do the screens show for `COc1ccc(C(=O)NN/C(C)=C/C(=O)C(F)(F)C(F)(F)C(F)(F)F)cc1`?
GRK2 inh: 5; MEKK2mut PB1 HTS: -1; MEKK3 PB1 HTS: 130*; MEKK2 WT-MEK5: 102; MEKK2wt confirm: 95; MEKK2mut-MEK5: -2; MEKK3-MEK5 inh: 99

Results for COc1cc(N(Cc2ccccc2)Cc2ccccc2)c2ncn(C(C)C)c2c1 ?
GRK2 inh: 0

How did COCCNC(=O)C(=O)N/N=C(\C)CC(=O)Nc1cccnc1 do in these assays?
GRK2 inh: 3; MEKK2mut PB1 HTS: 5; MEKK3 PB1 HTS: 106; MEKK2 WT-MEK5: 96

How did COc1ccccc1NC(=O)NC1(C(=O)N2CCOCC2)CCCCC1 do in these assays?
GRK2 inh: 0; MEKK2mut PB1 HTS: 2; MEKK3 PB1 HTS: 101; MEKK2 WT-MEK5: 97

How did NCCSc1c(-c2ccc(Cl)cc2)[nH]c2ccccc12 do in these assays?
GRK2 inh: 0; MEKK2mut PB1 HTS: 51*; MEKK3 PB1 HTS: 106; MEKK2 WT-MEK5: 171*; MEKK2wt confirm: 171; MEKK2mut-MEK5: 29; MEKK3-MEK5 inh: 106

Results for COc1ccc(/C=N/NC(=O)c2ccc3c(c2)OCCO3)cc1[N+](=O)[O-] ?
GRK2 inh: 0; MEKK2mut PB1 HTS: -4; MEKK3 PB1 HTS: 95; MEKK2 WT-MEK5: 88

How did COc1ccc(-c2noc(CN(C(=O)C(C)(C)C)C(C)C)n2)cc1 do in these assays?
GRK2 inh: 3; MEKK2mut PB1 HTS: 25*; MEKK3 PB1 HTS: 118; MEKK2 WT-MEK5: 114; MEKK2wt confirm: 98; MEKK2mut-MEK5: -3; MEKK3-MEK5 inh: 100

What do the screens show for `COc1ccc(C(CCN2CCCC2)c2c(O)cc(OC)cc2OC)cc1` (stereo not drawn)?
GRK2 inh: 0; MEKK2mut PB1 HTS: 9; MEKK3 PB1 HTS: 117; MEKK2 WT-MEK5: 149*; MEKK2wt confirm: 158; MEKK2mut-MEK5: 31; MEKK3-MEK5 inh: 108

How did CCC(CC)c1nnc(NC(=O)C2CC(=O)N(c3ccc4c(c3)OCCO4)C2)s1 (stereo not drawn) do in these assays?
GRK2 inh: 3; MEKK2mut PB1 HTS: 1; MEKK3 PB1 HTS: 135*; MEKK2 WT-MEK5: 110; MEKK2wt confirm: 66; MEKK2mut-MEK5: -18; MEKK3-MEK5 inh: 61*

How did COCc1c(C#N)c(NCCc2ccccc2)nc(C)c1[N+](=O)[O-] do in these assays?
GRK2 inh: 1; MEKK2mut PB1 HTS: 1; MEKK3 PB1 HTS: 128*; MEKK2 WT-MEK5: 106; MEKK2wt confirm: -1.0*[inhibitor]; MEKK2mut-MEK5: -29; MEKK3-MEK5 inh: 0.0*

What do the screens show for `O=C(NNCC(O)COc1ccccc1)c1ccccc1` (stereo not drawn)?
GRK2 inh: 0; MEKK2mut PB1 HTS: 0; MEKK3 PB1 HTS: 138*; MEKK2 WT-MEK5: 105; MEKK2wt confirm: 91; MEKK2mut-MEK5: -6; MEKK3-MEK5 inh: 101

Results for O=c1c2cc(Cl)ccc2[nH]c(=S)n1Cc1ccccn1 ?
GRK2 inh: 0; MEKK2mut PB1 HTS: 0; MEKK3 PB1 HTS: 151*; MEKK2 WT-MEK5: 103; MEKK2wt confirm: 106; MEKK2mut-MEK5: -2; MEKK3-MEK5 inh: 102

Results for COc1cc(O)c(C(CCN2CCOCC2)c2cc(OC)c(OC)c(OC)c2)c(OC)c1 (stereo not drawn) ?
GRK2 inh: 2; MEKK2mut PB1 HTS: 3; MEKK3 PB1 HTS: 119; MEKK2 WT-MEK5: 142*; MEKK2wt confirm: 98; MEKK2mut-MEK5: -8; MEKK3-MEK5 inh: 97
